HCV inhibitor – HCV inhibition; Huh7.5.1 HCVcc-Cre infection, luciferase reporter, 44 h; hit rate 3.4% among 340,000; Potency, µM (series often up to 41.8 µM), actives largely listed as inhibitors
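Seed cells (1,000/well) for 4 h; treat with compound and infect with HCVcc-Cre, moi about 0.5. Incubate 44 h, then detect luciferase activity.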
HCMV inh – blocks human cytomegalovirus replication; HFF cells, HCMV-luciferase reporter, 72 h; stronger effect = lower value; activity change, negative = inhibition, % at 57.5 µM; hit rate 4.5% among 410,000; in the data active means activity change below about -60%; inconclusive means no clear call, values can overlap the other calls; inactive means above about -39%
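Two compound doses tested in HFFs infected with HCMV-luciferase, MOI 1 PFU/cell, 72 h at 37C. Lysate luminescence read with OneGlo; data normalized against buffer-only and 10uM Salinomycin inhibitor controls.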
Pf growth 48h – inhibits P. falciparum growth in the first generation, 48 h; P. falciparum luciferase growth in erythrocytes, 48 h; Potency, µM (titrated, usually from 28.7 µM), hits mostly inhibitors; hit rate 5.9% among 310,000; AID 504832
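A one-generation exposure of luciferase-tagged malaria parasites in RPMI 1640/Albumax erythrocyte culture, 37 C and 5% CO2. Inhibition is inferred from decreased luminescence after adding detection reagent.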
Pf growth 96h – P. falciparum growth inhibition at 96 hour, primary screen for plastid delayed-death inhibitors; P. falciparum luciferase reporter growth, 96 h; Potency, µM (top dose mostly 28.7 µM), most hits filed as inhibitors; hit rate 6.9% among 320,000
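Infected RBCs, 2% Hct / 0.05% parasitemia final; luciferase-reporter P. falciparum; cpd 96 h, 37 C, 5% CO2; luciferase detection reagent; luminescence.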
Each line names hits and unclear results; the compound was inactive in the other large screens; ! = a repeat was not active. Most compounds without a hit are left out; they make up all but 13% or so of the library. Unless noted, the call rests on the fitted dose curve; in most records, active means well fitted inhibition curve with a large enough effect; inconclusive means small, poorly fitted or top-dose-only effect, or another doubt; inactive means no such curve, though single readings can be large or run the other way.

CCCCn1c(=N)n(CC(=O)c2ccc([N+](=O)[O-])cc2)c2ccccc21	HCMV inh -104 (no result: HCV inhibitor)
O=C(COc1ncnc2ccc(Br)cc12)Nc1ccc(N2CCOCC2)cc1	none
CC(C)(C)c1nn(-c2ccccc2)c2[nH]c(=O)c(CNCc3ccc4c(c3)OCO4)cc12	Pf growth 96h 0.329µM (no result: Pf growth 48h)
CCc1ccc(NC(=O)Cn2c(=O)c3cc(Cl)ccc3n3nncc23)cc1	none (no result: HCV inhibitor, Pf growth 48h, Pf growth 96h)
COc1cccc(NC(=O)c2ccc(NCCCN3CC(C)CC(C)C3)c([N+](=O)[O-])c2)c1 (configuration not stated)	HCV inhibitor 7.9µM, Pf growth 48h inconclusive, Pf growth 96h 3.7µM
COC(=O)CCC(=O)OC1(C)C(=O)C=C2C=C(C3CC3)N(CC(C)C)C=C2C1=O (configuration not stated)	Pf growth 48h 2.9µM, Pf growth 96h 1.9µM (no result: HCV inhibitor, HCMV inh)
COC(=O)c1ccc(Cl)cc1NC(=O)N(Cc1ccc(C)o1)C1CCN(C(C)=O)CC1	none (no result: HCV inhibitor, Pf growth 48h, Pf growth 96h)
CC(C)(C)OC(=O)NCc1ccc(NC(=O)c2nc[nH]c2C(=O)N[C@@H](Cc2ccccc2)C(=O)OC(C)(C)C)cc1	HCV inhibitor inconclusive, HCMV inh inconclusive, Pf growth 48h 2.3µM, Pf growth 96h 8.3µM
Cc1cc(OCC(=O)N2CCC(c3nc4ccccc4s3)CC2)ccc1Cl	none (no result: HCV inhibitor, Pf growth 48h, Pf growth 96h)
COc1cccc(OC)c1C(=O)Nc1cccc(-c2nc3cc(C)cc(C)c3o2)c1	none (no result: HCV inhibitor, Pf growth 48h, Pf growth 96h)
CCc1ccc(N(CC)C(=O)c2cc3c(=O)oc4ccc(C)cc4c3s2)cc1	none (no result: HCV inhibitor, Pf growth 48h, Pf growth 96h)
CCn1ccnc1CNC(=O)C1CCC(=O)N(Cc2ccccc2F)C1 (configuration not stated)	Pf growth 96h 12µM
CCn1c2ccccc2c2cc(Nc3cc(C)nc4ncnn34)ccc21	HCV inhibitor inconclusive, Pf growth 48h 0.074µM
CC(C)(C)c1cc(OC(=O)C2CCCC2)ccc1O	Pf growth 96h 5.22µM
CCOc1ccccc1NC(=O)C(=O)N/N=C/c1cc(Br)ccc1O	HCV inhibitor 6.3µM, HCMV inh -101, Pf growth 48h 2.3µM
NS(=O)(=O)c1ccc(Nc2nc(-c3ccc4ccccc4c3)cs2)cc1	HCV inhibitor inconclusive (no result: Pf growth 96h)
COC(=O)C1=C(C)N(Cc2ccccc2C(F)(F)F)C(=NCc2ccc(OC)cc2)NC1c1ccccc1 (configuration not stated)	none (no result: HCV inhibitor, Pf growth 48h, Pf growth 96h)
COc1ccc(CCNC(=O)C2CCCN(S(=O)(=O)c3ccc4c(c3)oc(=O)n4C)C2)cc1OC (configuration not stated)	none (no result: HCV inhibitor, Pf growth 48h, Pf growth 96h)
CC1CCc2nc3ncn(Cc4cccc(F)c4)c(=O)c3cc2C1 (configuration not stated)	none (no result: HCV inhibitor, Pf growth 48h, Pf growth 96h)
O=C(Nc1ccccn1)C1CCCN(c2ncnc3c2nc2n3CCCCC2)C1 (configuration not stated)	HCMV inh inconclusive
Cc1cc(O)c(C)c(O)c1/C=N/NC(=O)c1cccnc1	HCV inhibitor 12.6µM, HCMV inh -96.5, Pf growth 48h inconclusive
COc1ccc(OC)c(S(=O)(=O)Nc2ccc(CC(=O)O)cc2)c1	Pf growth 96h 13.1µM
FC(F)(F)c1ccc(CN2C[C@@H]3C(c4ccc(Cl)nc4)C4(c5cccnc5)CC3(C4)[C@H]2c2ccccc2)cc1 (some centres not stated)	HCMV inh -67.4, Pf growth 48h 3.29µM, Pf growth 96h 2.33µM
Cc1ccccc1COC(=O)c1cc([N+](=O)[O-])ccc1N1CCOCC1	HCV inhibitor 12.6µM, Pf growth 96h inconclusive
CCO[C@@H]1OC(C(=O)N2CCN(Cc3ccccc3)CC2)=C[C@H](c2ccc(Br)cc2)[C@H]1CCCO	Pf growth 48h inconclusive, Pf growth 96h 13µM
Cc1ccc(/C=C2/Sc3ccc(C(=O)N4CCC5(CC4)OCCO5)cc3NC2=O)cc1	Pf growth 48h inconclusive, Pf growth 96h inconclusive
COc1nc(NCC(C)C)nc(Oc2ccc(=O)n(-c3ccccc3)n2)n1	none (no result: Pf growth 48h)
Cc1nc(C)c(-c2csc(Nc3ccc(S(N)(=O)=O)cc3)n2)s1	HCV inhibitor 11µM
CCOc1ccc(NC(=O)N2CCN(c3nnc(C)c4c(C)n(-c5ccccc5)nc34)CC2)cc1	none (no result: HCV inhibitor, Pf growth 48h, Pf growth 96h)
Cc1cc(C)cc(NC(=O)CCc2nc3ccccc3[nH]2)c1	Pf growth 96h 3.29µM
Cc1csc2ncnc(NC3CCN(Cc4ccccc4)CC3)c12	HCV inhibitor 1.8µM, HCMV inh inconclusive, Pf growth 48h inconclusive, Pf growth 96h inconclusive
CC(CCc1ccccc1)NC(=O)CSc1n[nH]c(-c2ccccc2)n1 (configuration not stated)	none (no result: HCV inhibitor, Pf growth 48h, Pf growth 96h)
CN1CCN(C(=O)c2ccc3c(c2)N(Cc2ccc(Cl)cc2)C(=O)c2ccccc2S3=O)CC1 (configuration not stated)	Pf growth 48h 10.4µM
Cc1cccc(CNC(=O)C2CCC(=O)N(CCCc3ccccc3)C2)c1 (configuration not stated)	none (no result: HCV inhibitor, Pf growth 48h, Pf growth 96h)
Cc1ccnc(NS(=O)(=O)c2ccc(NC(=O)c3ccc([N+](=O)[O-])s3)cc2)n1	HCMV inh -96, Pf growth 48h 4.1µM, Pf growth 96h 12µM
C=CCn1c(SCC(=O)NC2CC2)nc2ccccc2c1=O	Pf growth 48h inconclusive, Pf growth 96h inconclusive
Cc1ccc(S(=O)(=O)N(CC(=O)NCCc2ccc(Cl)cc2)c2ccccc2C)cc1	none (no result: HCV inhibitor, Pf growth 48h, Pf growth 96h)
CCSc1nc2c([nH]c3ccccc32)c(=O)n1-c1ccc(F)cc1	none (no result: HCV inhibitor, Pf growth 48h, Pf growth 96h)
CC(C)[C@H](NC(=O)[C@H]1N2C(=O)c3ccccc3C2SC1(C)C)C(=O)NCc1ccco1 (some centres not stated)	HCMV inh active, Pf growth 48h inconclusive, Pf growth 96h inconclusive
COc1ccccc1/C=N/NC(=O)c1ccc2c(c1)OCO2	Pf growth 48h inconclusive, Pf growth 96h inconclusive
CCOc1cccc(C(=O)Nc2ccccc2C(=O)N2CCOCC2)c1	HCMV inh -97, Pf growth 48h inconclusive (no result: HCV inhibitor)
Cc1cc(S(=O)(=O)N2CCOCC2)ccc1OCC(=O)Nc1ccc(F)cc1F	none
COc1ccc(/C=N/NC(=O)c2cccc([N+](=O)[O-])c2)cc1OC	none
c1ccc(-c2cnnc3ccccc23)cc1	HCV inhibitor 11µM
OCCN1CCN(C(c2cccs2)c2ccc3cccnc3c2O)CC1 (configuration not stated)	Pf growth 48h 2.08µM (no result: HCV inhibitor, HCMV inh)
CCOC(=O)c1sc2nc(SCC(=O)NCc3ccco3)n(Cc3ccccc3)c(=O)c2c1C	none
O=C(CN1CCCC1c1cccs1)Nc1cc(S(=O)(=O)N2CCCC2)ccc1Cl (configuration not stated)	HCV inhibitor inconclusive (no result: Pf growth 48h, Pf growth 96h)
COc1ccc(C)cc1S(=O)(=O)N(CC(=O)NC1CCCC1)c1ccc(F)cc1	Pf growth 96h 9.28µM

Screening results as filed in PubChem.
